This is an account of results in PubChem BioAssay (Tox21).

The nature of test [1]: qHTS assay to identify small molecule agonists of the hypoxia (HIF-1) signaling pathway - cell viability counter screen (AID 1224844; calls by dose curve; further: nearly all actives have a fitted effect of over 50% in size; further: potency means the concentration at half of the fitted maximal effect). An outline of the steps: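 Cytotoxicity measured by CellTiter-Glo ATP luminescence in the wells also read for beta-lactamase signal. Cells were HRE-bla ME-180 (2,000/well, 0.5% dialyzed FBS), exposed to compounds for 17 h at 37C.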
(In general: Quantitative high-throughput screening tests each substance at several concentrations.)

A short description of test [2]: qHTS assay to identify small molecule agonists of H2AX (AID 1224845; active means well fitted activation curve with a large enough effect in the signal ratio in the repeat runs, not every such curve was filed as active; the % refers to the signal ratio; further: potency means the concentration at half of the fitted maximal effect). The essentials:
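Wild-type CHO-K1 cells plated overnight, then exposed 3 hr at 37C to compounds at 15 concentrations (0.76% DMSO). Lysed, then HTRF anti-pH2AX(S139)-cryptate/anti-H2AX-d2 detection after 24 hr at room temperature; emissions 665 and 620 nm.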

Test [3] is described as follows: qHTS assay to identify small molecule agonists of the hypoxia (HIF-1) signaling pathway (AID 1224846; active means well fitted activation curve with a large enough effect in the signal ratio in the repeat runs, not every such curve was filed as active; the % refers to the signal ratio; further: on the % scale 0 is the no-effect control and ±100 the full control effect). The essentials:
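Compounds added to ME-180 cells carrying hypoxia-response-element beta-lactamase reporter (0.5% dialyzed FBS, 5 h preplating), 17 h at 37C; agonist activity detected by CCF4-AM B/G FRET read-out.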

A short description of test [4]: qHTS RealTime-Glo MT Cell Viability Assay in HepG2 cells - 24 hour (AID 1224867). Further: nearly all actives have a fitted effect of over 50% in size. Further: potency means the concentration at half of the fitted maximal effect. An outline of the steps: (§1)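 HepG2 cells were seeded at 600 cells/well together with NanoLuc luciferase and a cell-permeant prosubstrate, preincubated 5 h at 37 C/5% CO2, then pin-dosed with compounds in DMSO. Nonlytic luminescence from viable cells was read at each time point.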
The nature of test [5]: A CellTox Green Cytotoxicity Assay to monitor cytotoxicity in HEK293 cells - 0 hour (AID 1224869). Further: on the % scale 0 is the no-effect control and ±100 the full control effect; nearly all actives have a fitted effect of over 50% in size. An outline of the steps: (§2)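 Fluorescence from a DNA-binding dye excluded by viable cells was measured repeatedly in the same HEK293 wells (600 cells/well) during continuous compound exposure at 37 C. Each assay gives one read point: 0, 8, 16, 24, 32 or 40 h.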
Test [6] in a line: qHTS RealTime-Glo MT Cell Viability Assay in HepG2 cells - 40 hour (AID 1224870). Further: nearly all actives have a fitted effect of over 50% in size. Further: potency means the concentration at half of the fitted maximal effect. The essentials: (§3)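 HepG2 cells mixed with RealTime-Glo MT reagents (NanoLuc plus cell-permeant prosubstrate) were seeded at 600 cells/well, incubated 5 h at 37 C/5% CO2, then pinned with compounds in DMSO; nonlytic luminescence tracked viability during 40 h treatment.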
Test [7] can be described thus: A CellTox Green Cytotoxicity Assay to monitor cytotoxicity in HEK293 cells - 40 hour (AID 1224871). Further: nearly all actives have a fitted effect of over 45% in size. Further: potency means the concentration at half of the fitted maximal effect. An outline of the steps: as §2
Test [8] can be described thus: qHTS RealTime-Glo MT Cell Viability Assay in HepG2 cells - 8 hour (AID 1224873). Further: nearly all actives have a fitted effect of over 55% in size. Further: potency means the concentration at half of the fitted maximal effect. The essentials:
as §3

The nature of test [9]: qHTS RealTime-Glo MT Cell Viability Assay in HEK293 cells - 40 hour (AID 1224874). Further: nearly all actives have a fitted effect of over 50% in size. Further: potency means the concentration at half of the fitted maximal effect. On max response: on the % scale 0 is the no-effect control and ±100 the full control effect. Conditions: RealTime-Glo luminescence; max response: stronger effect = lower value. The essentials: (§4)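 Luminescence, which tracks viable cell number through reduction of the prosubstrate to a NanoLuc substrate, was read over continuous 37 C culture. Cells (600/well) were premixed with reagent and rested 5 h before 23 nL of compound in DMSO was pinned.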

Test [10] in a line: A CellTox Green Cytotoxicity Assay to monitor cytotoxicity in HEK293 cells - 24 hour (AID 1224875). Further: nearly all actives have a fitted effect of over 45% in size. Further: potency means the concentration at half of the fitted maximal effect. On activity change: on the % scale 0 is the no-effect control and ±100 the full control effect. The essentials:
as §2

The nature of test [11]: A CellTox Green Cytotoxicity Assay to monitor cytotoxicity in HepG2 cells - 16 hour (AID 1224876). Further: nearly all actives have a fitted effect of over 45% in size. Further: potency means the concentration at half of the fitted maximal effect. An outline of the steps:
(§5)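 Real-time cytotoxicity: fluorescence of a cell-impermeant cyanine dye binding DNA of dead HepG2 cells, measured repeatedly (0–40 h) during compound exposure at 37 C. Cells seeded 600/well with reagent, dosed after 5 h.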

Test [12] is described as follows: qHTS RealTime-Glo MT Cell Viability Assay in HepG2 cells - 32 hour (AID 1224877). Further: nearly all actives have a fitted effect of over 55% in size. Further: potency means the concentration at half of the fitted maximal effect. The essentials:
as §1

A short description of test [13]: A CellTox Green Cytotoxicity Assay to monitor cytotoxicity in HepG2 cells - 24 hour (AID 1224878). Further: nearly all actives have a fitted effect of over 45% in size. Further: potency means the concentration at half of the fitted maximal effect. On Cytotoxicity: on the % scale 0 is the no-effect control and ±100 the full control effect. An outline of the steps: as §5
Test [14] can be described thus: A CellTox Green Cytotoxicity Assay to monitor cytotoxicity in HepG2 cells - 40 hour (AID 1224879). Further: nearly all actives have a fitted effect of over 40% in size. Further: potency means the concentration at half of the fitted maximal effect. The essentials:
as §5

Test [15] is described as follows: qHTS RealTime-Glo MT Cell Viability Assay in HEK293 cells - 0 hour (AID 1224880). The essentials:
as §4

Test [16] can be described thus: qHTS RealTime-Glo MT Cell Viability Assay in HEK293 cells - 16 hour (AID 1224872). Further: nearly all actives have a fitted effect of over 50% in size. Further: potency means the concentration at half of the fitted maximal effect. The essentials: (§6)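 HEK293 cells were seeded at 600 cells/well together with NanoLuc luciferase and cell-permeant prosubstrate, preincubated 5 h at 37 C/5% CO2, then given compound in DMSO by pintool. Luminescence from viable-cell prosubstrate reduction was read repeatedly over 40 h.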

A short description of test [17]: qHTS RealTime-Glo MT Cell Viability Assay in HEK293 cells - 32 hour (AID 1224868). The essentials: as §6
A short description of test [18]: qHTS assay to identify small molecule antagonists of the estrogen related receptor (ERR) signaling pathway from Tox21 library (AID 1224848). The essentials: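 First, 2,000 ERR cells per well were plated and held 6 h at 37 C/5% CO2. Next, compounds in DMSO were pinned in and left 18 h at 37 C. Finally, ONE-Glo was added and luminescence read after 30 min at room temperature.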

Test [19] in a line: qHTS assay to identify small molecule agonists of the estrogen related receptor (ERR) signaling pathway from Tox21 library (AID 1224849; calls by dose curve; further: on the % scale 0 is the no-effect control and ±100 the full control effect; nearly all actives have a fitted effect of over 15% in size). The settings on record: ERR reporter cell line, ONE-Glo luciferase, 18 h. An outline of the steps:
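Luminescent agonist read-out (One-Glo, 30-minute room-temperature incubation) following 18-hour compound treatment at 37 C of the ERR cell line, which had been plated 6 hours before dosing.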

The nature of test [20]: qHTS assay to identify small molecule agonists of H2AX - cell viability counter screen (AID 1224847; calls by dose curve; further: potency means the concentration at half of the fitted maximal effect; nearly all actives have a fitted effect of over 30% in size). The essentials: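 Cytotoxicity counter screen in wild-type CHO-K1 cells: a 3 hr compound treatment at 37C across 15 concentrations, followed by CellTiter-Glo luminescence to gauge viable cells.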

Values joined by “and” are separate entries in the source; they are usually repeats but may differ in a detail not shown here. Identical values can stand only once. Inconclusive results are not listed. Some structures have more than one record in an assay (separate samples or runs), and their calls can disagree. Active and inactive are the calls of the source. Unless noted, the call rests on the fitted dose curve; in most records, active means well fitted curve in the direction sought with a large enough effect in the repeat runs; inconclusive means weak or mixed curves; inactive means no such curve, though single readings can be large; an effect the other way counts as inactive or inconclusive.

Turning to `O=C(O)C(Cl)(Cl)Cl`, the Potency result in test [1], in test [2], in test [4], in [5], in test [6] and in test [7] was “inactive” throughout. Moreover, the Potency result in test [8], in test [10], in [11], in test [12], in test [13] and in test [14] was “inactive” each time. For the same molecule, the call in test [3] and in [15] was inactive. The max response in test [9] was 1.76% (inactive) and 3.09% (inactive).
On to `CCCC[n+]1cccc(C)c1`, for which the Potency entry in test [1], in test [2], in test [4], in test [5], in test [7] and in test [16] was “inactive” throughout. Further, the Potency result in test [8], in [10], in test [11], in [13] and in test [14] was “inactive” throughout. In addition, the call in test [3] and in test [15] was inactive. Also, the Potency entry in [6] is “inactive and 49.6 µM (active)”; in [12], “inactive and 55.7 µM (active)”.
`Cc1cc(-c2ccc(N)c(C)c2)ccc1N`: the Potency entry in test [1], in [4], in test [17], in [5], in test [6] and in [7] was “inactive” throughout. The Potency entry in [8], in [10], in test [11] and in [12] was “inactive” throughout. Further, the molecule was classed as inactive in test [3] and in test [15]. The Potency result in [13] is “inactive and 43.6 µM (active)”; in [14], “inactive and 43.6 µM (active)”.
In the case of `CCCCn1cc[n+](C)c1C`, the Potency entry in [1], in test [2], in [4], in test [5], in test [7] and in [16] was “inactive” each time. Besides, the Potency result in test [8], in [10], in [11], in [13] and in test [14] was “inactive” each time. Besides, the molecule was classed as inactive in test [3] and in [15]. Further, the Potency entry is “inactive and 22.1 µM (active)” in test [6]; “inactive and 44.2 µM (active)” in test [12]. For the same molecule, the max response in [9] was -1.35% (inactive) [middle of 6 runs].
For the molecule `C[C@]12CCC(=O)C=C1CC[C@@H]1[C@@H]2CC[C@]2(C)C(=O)CC[C@@H]12`, the Potency entry in [1], in test [4], in [5], in test [6], in [8] and in test [10] was “inactive” throughout. The Potency result in test [11], in [12] and in test [13] was “inactive” each time. In addition, the Potency was 88.3 µM (active) in test [2]; 42.5 µM (active) and 54.5 µM (active) in test [18]; 48.2 µM (active) and inactive in [7]; 24.1 µM (active) and inactive in [16]; 24.1 µM (active) and 24.5 µM (active) in test [9]; “inactive and 49 µM (active)” in [14]. The activity change, positive = activation is -23.4% (inactive) in [19] (at 42.5 µM (top of the series)); -46.4% (inactive) and -41% (inactive) in [19] (at 92.4 µM (top of the series)). Further, the max response in [9] is -20.4% (inactive). In [15], the molecule was called inactive.
As to `CCCCCCCCCCCC(=O)O`, the Potency result in test [1], in test [2], in [4], in test [5], in test [6] and in test [7] was “inactive” throughout. The Potency result in test [8], in test [10], in [11], in [12], in test [13] and in test [14] was “inactive” throughout. In addition, the molecule was classed as inactive in [3] and in [15].
For `CCn1cc[n+](C)c1C`, the Potency entry in test [1], in [2], in [4], in [5], in [6] and in [7] was “inactive” in each case. Also, the Potency result in [8], in test [10], in test [11], in [12], in [13] and in test [14] was “inactive” throughout. Besides, the call in test [3] and in [15] was inactive.
Regarding `Nc1ccccc1`, the Potency result in test [1], in test [2], in test [4], in test [5], in test [6] and in test [7] was “inactive” in each case. Moreover, the Potency result in test [8], in [10], in test [11], in [12], in [13] and in [14] was “inactive” in each case. The outcome in test [3] and in test [15] was inactive.
For `CCCCn1cc[n+](C)c1`, the Potency entry in [1], in test [2], in [4], in test [5], in [7] and in test [8] was “inactive” in each case. For the same molecule, the Potency result in test [10], in test [11], in [13] and in test [14] was “inactive” in each case. Besides, the result in test [3] and in test [15] was inactive. The Potency entry is “inactive and 35.2 µM (active)” in test [6]; “inactive and 44.3 µM (active)” in test [12].
`O=C(O)c1ccccc1O`: the Potency result in test [1], in test [2], in test [4], in test [5], in test [6] and in [7] was “inactive” each time. Moreover, the Potency entry in test [8], in test [10], in [11], in test [12], in [13] and in [14] was “inactive” each time. The outcome in test [3] and in test [15] was inactive.
With `CC(=O)[O][Hg][c]1ccccc1`, the Potency was 154 nM (active) and 1.74 µM (active) and 2.68 µM (active) in test [1]; 3.16 µM (active) and 5.66 µM (active) and 24.7 µM (active) in test [20]; 2.15 µM (active) and 3.44 µM (active) and 5.96 µM (active) in test [18]; 1.72 µM (active) and 1.95 µM (active) and 1.07 µM (active) in [4]; 1.93 µM (active) and 1.95 µM (active) and 1.07 µM (active) in [6]; 433 nM (active) and 1.1 µM (active) and 213 nM (active) in test [7]. Besides, the Potency in test [8] is 1.93 µM (active) and 1.74 µM (active) and 1.07 µM (active); in test [10] it was 863 nM (active) and 1.38 µM (active) and 1.07 µM (active); in [11] it was 1.72 µM (active) and 2.45 µM (active) and 1.51 µM (active); in test [12], 1.72 µM (active) and 1.95 µM (active) and 1.07 µM (active); in test [13] it was 1.93 µM (active) and 2.45 µM (active) and 1.34 µM (active); in [14], 1.22 µM (active) and 1.95 µM (active) and 1.07 µM (active). The activity change, positive = activation in test [19] (at 42.5 µM (top of the series)) is -71% (inactive); in test [19] (at 92.4 µM (top of the series)) it was -80.3% (inactive) and -73.5% (inactive). Further, the Potency entry in test [5] was “inactive”. Moreover, the outcome in test [15] was inactive.
`Oc1cccc2cccnc12`: the Potency was 1.1 µM (active) and inactive in test [1]; 1.43 µM (active) and 3.02 µM (active) and inactive in [2]; “inactive and 3.47 µM (active)” in [4]; “inactive and 3.09 µM (active)” in [6]; “inactive and 6.16 µM (active)” in test [11]; “inactive and 3.09 µM (active)” in [12]. Also, the Potency result in test [5], in test [8] and in [10] was “inactive” in each case. The result in [15] was inactive.
For the molecule `Cc1cc(Cl)ccc1OCC(=O)O`, the Potency result in [1], in test [2], in test [4], in test [5], in test [6] and in test [7] was “inactive” throughout. Further, the Potency entry in test [8], in [10], in test [11], in test [12], in test [13] and in test [14] was “inactive” in each case. Also, the molecule was classed as inactive in [3] and in test [15]. For the same molecule, in [9], the max response is 23.3% (inactive) and 12.2% (inactive) and 10.9% (inactive).
